Assay [1] can be described thus: compound effects on lung adenocarcinoma cell viability – A549, calcein-AM fluorescence, 48 h, basal, profiling panel (AID 1162). Note: test concentration not given here. The note with it: higher = more signal.
Assay [2] is described as follows: compound effects on differentiated 3T3-L1 adipocyte viability – cell-based, 3T3-L1 adipocytes, calcein-AM fluorescence, 48 h, basal, profiling panel (AID 1163). Note: test concentration not given here. The following applies: 3T3-L1 adipocytes viability, higher = more signal.
A short description of assay [3]: compound effects on hepatocellular carcinoma cell viability – HepG2, calcein-AM fluorescence, 48 h, basal, profiling panel (AID 1164). Note: test concentration not given here. The note with it: higher = more signal.
Assay [4] in a line: compound effects on multiple myeloma cell viability – MM1S, calcein-AM fluorescence, 48 h, basal, profiling panel (AID 1165).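 Note: viability of MM1S multiple myeloma cells under basal unstimulated conditions; test concentration not given here.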 The following applies: higher = more signal.
Assay [5] in a line: calcein-AM signal in unstimulated myeloma cells – cell-based, calcein-AM fluorescence, 48 h, PK04 Diversity Set, profiling panel (AID 1166).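 Note: cells grown under basal conditions without added stimulus; test concentration not given here.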 The following applies: RPMI8226 myeloma viability, higher = more signal.
Assay [6] in a line: JC-1 mitochondrial signal, unstimulated HepG2 cells – cell-based, JC-1 fluorescence, 24 h, 100 nL compound, profiling panel (AID 1167). Note: test concentration not given here. The note with it: HepG2 mitochondrial potential, higher = more signal.
Assay [7] is described as follows: JC-1 mitochondrial signal, unstimulated adipocytes – cell-based, JC-1 fluorescence, 3T3-L1 adipocytes, 24 h, 100 nL compound, profiling panel (AID 1168). Note: test concentration not given here. The note with it: JC-1 mitochondrial fluorescence, higher = more signal, called active from +8 up or from −8 down.
The nature of assay [8]: JC-1 mitochondrial signal, unstimulated myeloma cells – cell-based, JC-1 fluorescence, RPMI8226, 24 h, 100 nL compound, profiling panel (AID 1169). Note: test concentration not given here. The note with it: JC-1 mitochondrial potential fluorescence, higher = more signal.
A short description of assay [9]: JC-1 mitochondrial signal, unstimulated MM1S myeloma – cell-based, JC-1 fluorescence, 24 h, 100 nL compound, profiling panel (AID 1170). Note: test concentration not given here. The note with it: MM1S mitochondrial potential, higher = more signal.
Assay [10] is described as follows: resazurin metabolic signal in A549 cells – cell-based, resazurin fluorescence, 24 h, PK04 Diversity Set, profiling panel (AID 1171). Note: test concentration not given here. The following applies: A549 viability, higher = more signal, called active from +8 up or from −8 down.
Assay [11] is described as follows: resazurin metabolic signal in HepG2 cells – cell-based, resazurin fluorescence, 24 h, PK04 Diversity Set, profiling panel (AID 1172). Note: test concentration not given here. The following applies: HepG2 viability, higher = more signal. On the technique in general: Alamar Blue is a resazurin reagent that responds to reducing activity.
Assay [12] can be described thus: budding yeast growth changes without added modifier – OD600, strain BY4716, 24 h, basal condition, primary screen (AID 1173). The note with it: S. cerevisiae BY4716 growth, OD600, 24 h; higher = more signal, called active from +8 up or from −8 down.
A short description of assay [13]: viability profiling in MM1S myeloma cells – cell-based, resazurin fluorescence, basal, 24 h, PK04 Diversity Set, profiling panel (AID 1174). Note: test concentration not given here. The note with it: higher = more signal, called active from +8 up or from −8 down.
The target in assay [14] is Dihydroorotate dehydrogenase (quinone), mitochondrial (Plasmodium falciparum (isolate 3D7)) (UniProt Q08210). Kind of assay: inhibition of P. falciparum DHODH – biochemical, C-terminal His tag, absorbance 600 nm, primary screen (AID 1175).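 Note: recombinant parasite enzyme with a five histidine tag at its C terminus; test concentration not given here.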 The note with it: PfDHODH enzyme, DCIP absorbance 600 nm; higher = more signal, called active from +8 up or from −8 down.
The nature of assay [15]: inhibition of PAO1 biofilm formation – strain PAO1, LB-PBS medium, absorbance 600 nm, primary screen (AID 1176). Note: test concentration not given here. The note with it: P. aeruginosa PAO1 growth/biofilm, A600, 12 h; higher = more signal.
A short description of assay [16]: growth modulation of vineyard yeast isolate – strain RM11-1a, OD600, basal, 24 h, primary screen (AID 1177).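 Note: cultures grown under basal conditions with no added stressor; test concentration not given here.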 The following applies: S. cerevisiae RM11-1a growth, OD600, 24 h; higher = more signal, called active from +8 up or from −8 down.
Assay [17] can be described thus: growth of efflux-deficient E. coli DRC39 – strain DRC39, OD650, 24 h, E. coli filamentation inducers, primary screen (AID 1178).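 Note: growth measured as culture turbidity by optical density at 650 nm; test concentration not given here.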 The note with it: E. coli DRC39 acrAB, higher = more signal, called active from +8 up or from −8 down.
Assay [18] in a line: growth of efflux-deficient E. coli DRC39 – strain DRC39, OD650, 48 h, E. coli filamentation inducers, primary screen (AID 1179).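 Note: screen aims at cell division blockers that make cells filament.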 The note with it: E. coli DRC39 delta-acrAB growth, higher = more signal, called active from +8 up or from −8 down.
Assay [19] in a line: viability profiling in RPMI8226 myeloma cells – cell-based, resazurin fluorescence, basal, 24 h, PK04 Diversity Set, profiling panel (AID 1180).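 Note: RPMI8826 multiple myeloma cell line at 5000 cells per well; test concentration not given here.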 The note with it: higher = more signal.
Assay [20] has as its target E3 ubiquitin-protein ligase XIAP (Homo sapiens) (UniProt P98170). As to the kind of experiment: small molecules binding XIAP protein – biophysical, small-molecule microarray, fluorescence 635 nm, primary screen (AID 1181).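 Note: score merges 667 nm emission and signal to noise over triplicate slides.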 The following applies: higher = more signal.

SMILES strings stand for the structures. Values joined by “and” are separate entries in the source; they are usually repeats but may differ in a detail not shown here. Equal values may be shown once. Active and inactive are the calls of the source. Unless noted, the rule behind the calls is not given here.

Data on 6 molecules can be found in PubChem BioAssay.

Chain of E3 ubiquitin-protein ligase XIAP (Homo sapiens) (P98170 whole entry, looked up): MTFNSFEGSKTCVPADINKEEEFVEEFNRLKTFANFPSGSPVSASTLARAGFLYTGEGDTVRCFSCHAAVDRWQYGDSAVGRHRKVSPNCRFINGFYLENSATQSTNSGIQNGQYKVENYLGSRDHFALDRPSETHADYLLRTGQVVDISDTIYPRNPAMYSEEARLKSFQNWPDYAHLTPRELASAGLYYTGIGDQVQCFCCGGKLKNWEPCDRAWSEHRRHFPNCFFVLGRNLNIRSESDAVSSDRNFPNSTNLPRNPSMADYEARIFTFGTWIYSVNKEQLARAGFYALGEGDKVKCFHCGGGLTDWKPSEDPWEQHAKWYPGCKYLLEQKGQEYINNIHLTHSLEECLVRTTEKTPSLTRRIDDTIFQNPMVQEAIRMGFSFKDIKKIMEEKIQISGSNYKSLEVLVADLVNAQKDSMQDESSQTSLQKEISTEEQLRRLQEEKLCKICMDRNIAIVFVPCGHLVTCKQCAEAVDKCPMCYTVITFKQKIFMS
Chain of Dihydroorotate dehydrogenase (quinone), mitochondrial (Plasmodium falciparum (isolate 3D7)) (Q08210 whole entry, looked up): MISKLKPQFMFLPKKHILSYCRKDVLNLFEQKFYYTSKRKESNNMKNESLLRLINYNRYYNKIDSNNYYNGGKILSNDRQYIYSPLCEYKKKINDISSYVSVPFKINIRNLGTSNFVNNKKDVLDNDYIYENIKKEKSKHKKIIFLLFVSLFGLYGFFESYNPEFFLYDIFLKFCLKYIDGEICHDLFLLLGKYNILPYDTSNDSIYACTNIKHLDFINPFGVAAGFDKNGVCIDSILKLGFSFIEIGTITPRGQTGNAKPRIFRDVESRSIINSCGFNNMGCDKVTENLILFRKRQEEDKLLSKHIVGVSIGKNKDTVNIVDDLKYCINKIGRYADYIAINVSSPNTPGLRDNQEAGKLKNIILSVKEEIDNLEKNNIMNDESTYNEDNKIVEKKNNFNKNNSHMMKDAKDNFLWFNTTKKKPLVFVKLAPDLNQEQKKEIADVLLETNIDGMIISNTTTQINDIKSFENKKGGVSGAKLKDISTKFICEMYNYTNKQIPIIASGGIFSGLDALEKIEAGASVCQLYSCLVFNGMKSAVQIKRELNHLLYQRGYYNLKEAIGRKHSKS

`CCOC(=O)C[C@H]1[C@H](OC(=O)c2ccccc2-c2ccccc2)[C@@H](NC(=O)c2ccccc2)c2cc(OCCCO)ccc2N1C(=O)c1ccc2ccccc2n1`: the z-score was 0.916 and -0.393 in assay [1]; 0.804 and -0.0181 in assay [2]; 0.694 and 1.01 in [3]; 0.175 and -1.55 in [4]; -0.749 and -0.483 in assay [5]; 0.733 and 1.5 in [6]. The z-score in assay [7] is 0.408 (inactive) and 0.209 (inactive); in [8], -1.08 and 0.127; in assay [9], -0.627 and 0.14; in [10], 0.65 (inactive) and 0.579 (inactive); in assay [11] it was 0.578 and -0.48; in [12] it was -0.602 (inactive) and 1.01 (inactive). Moreover, the z-score in assay [13] is 0.602 (inactive) and -0.924 (inactive); in assay [15], -0.152 (inactive) and 0.432 (inactive); in assay [16], -0.26 (inactive) and -0.698 (inactive); in assay [17], 1.39 (inactive) and -0.851 (inactive); in assay [18], 0.845 (inactive) and -0.687 (inactive); in assay [19], -0.236 and -0.847. Besides, the composite z-score in assay [14] was 0.139 (inactive) and -0.264 (inactive); in assay [20] it was -0.227 and 0.0451.
`Cc1cc2c(nc1C)CCCN2CC(C)ON=C[C@@H](C)[C@H](OCc1ccccc1)C(C)C` (stereo not given in full): the z-score is -0.351 in [1]; -0.641 in [2]; 0.122 in [3]; -1.24 in assay [4]; -0.583 in [5]; -0.741 in assay [6]. The z-score in assay [7] was -0.827 (inactive); in assay [8], 0.708; in assay [9], -0.483; in assay [10], -0.522 (inactive); in assay [11], -0.524; in [12], -0.0028 (inactive). The z-score in assay [13] is -0.567 (inactive); in [15], -0.172 (inactive); in [16] it was 0.776 (inactive); in assay [17] it was -0.0901 (inactive); in assay [18], -0.549 (inactive); in assay [19], -0.394. Also, the composite z-score in assay [14] is 0.103 (inactive); in assay [20] it was 0.0546.
Consider `COC(=O)C1=C(C)N(Cc2ccccc2)[C@]23O[C@](C(=O)OC)(C(=O)N2[C@@H]1c1ccccc1)[C@H]1CCCC(=O)[C@H]13`, for which the z-score in assay [1] was 0.144 and -0.51; in assay [2] it was 0.474 and 0.827; in assay [3] it was -0.336 and -0.818; in assay [4], -3.25 and -1.15; in [5] it was -1.18 and -0.337; in [6] it was 0.662 and 0.827. Further, the z-score in [7] was 1.33 (inactive) and 0.966 (inactive); in assay [8], -0.736 and 0.0334; in [9], 0.291 and -0.342; in [10], 0.207 (inactive) and -0.277 (inactive); in assay [11], -0.483 and -0.852; in [12] it was -2.15 (inactive) and -0.0243 (inactive). Also, the z-score in assay [13] was 0.167 (inactive) and 0.867 (inactive); in [15], 0.39 (inactive) and -0.692 (inactive); in assay [16] it was -0.186 (inactive) and -0.402 (inactive); in [17], -0.321 (inactive) and -1.18 (inactive); in [18], -0.204 (inactive) and -1.38 (inactive); in [19], -0.327 and -0.466. Moreover, the composite z-score in [14] is 0.149 (inactive) and -3.24 (inactive); in assay [20], 0.0548 and -0.16.
For the molecule `CO[C@H]1COC(=O)CC=C[C@@H](C)COC(=O)[C@@H](OCc2ccccc2)C=C[C@@H]1C`, the z-score was 0.497 in assay [1]; 0.146 in [2]; 0.835 in assay [3]; 0.301 in [4]; 0.608 in assay [5]; 0.952 in [6]. For the same molecule, the z-score is -0.0508 (inactive) in [7]; -0.442 in [8]; -0.414 in [9]; -0.34 (inactive) in assay [10]; 0.537 in assay [11]; -1.93 (inactive) in assay [12]. Further, the z-score in assay [13] was 0.155 (inactive); in [15], -0.72 (inactive); in [16], -0.78 (inactive); in [17] it was 0.84 (inactive); in [18], 0.929 (inactive); in assay [19] it was 0.142. For the same molecule, the composite z-score in assay [14] was -0.825 (inactive); in assay [20], -0.245.
As to `C=CCN(C(=O)C1N(c2c(Cl)cccc2CO)C(=O)C2C(C(=O)O)C3C=CC21O3)c1ccc(OC)cc1` (stereo not given), the z-score in assay [1] is -0.211 and 1.87; in [2], 1.02 and 0.581; in [3], -0.915 and 1.6; in [4], 0.972 and -0.224; in assay [5] it was -0.998 and 0.529; in [6] it was -0.877 and 0.862. Further, the z-score was -0.955 (inactive) and 0.659 (inactive) in assay [7]; -0.106 and -0.544 in [8]; 0.644 and 0.576 in assay [9]; -0.475 (inactive) and 1.02 (inactive) in [10]; -0.48 and 0.737 in assay [11]; -0.566 (inactive) and -0.241 (inactive) in [12]. Besides, the z-score in assay [13] is -1.03 (inactive) and 0.874 (inactive); in [15], -0.137 (inactive) and -0.428 (inactive); in assay [16] it was 0.344 (inactive) and -1.83 (inactive); in assay [17], -0.237 (inactive) and 1.79 (inactive); in assay [18], -0.293 (inactive) and 1.93 (inactive); in [19], -0.509 and 1.06. Besides, the composite z-score in assay [14] is -0.394 (inactive) and -0.0226 (inactive); in [20], 0.281 and -0.152.
Take `CC(C)=NOC[C@@H](O)COCc1ccco1`: the z-score was 0.991 in [1]; -0.611 in [2]; 0.828 in assay [3]; 0.191 in assay [4]; 0.313 in [5]; -0.0938 in assay [6]. Moreover, the z-score is 0.121 (inactive) in assay [7]; 0.602 in assay [8]; -0.391 in assay [9]; -0.736 (inactive) in assay [10]; -0.907 in assay [11]; 0.14 (inactive) in [12]. Moreover, the z-score is -1.09 (inactive) in assay [13]; -0.324 (inactive) in assay [15]; 0.534 (inactive) in assay [16]; 0.745 (inactive) in assay [17]; 0.41 (inactive) in [18]; -1.11 in [19]. The figures for the composite z-score in assay [14] and in [20] were 0.102 (inactive) and 0.0576, respectively.
